# HepG2 viability = qHTS for Inhibitors of TGF-b: Cytotox Counterscreen; HepG2 CAGA-GFP viability, ATP luminescence, 18 h; hit rate 0.76% among 410,000; AID 588856, 2011; Potency, µM (titrated, usually from 46.1 µM), without a hit: at the highest dose activity change, negative = cytotoxicity, most hits filed as cytotoxic; further: potency means the concentration at half of the fitted maximal effect
#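 CellTiter-Glo luminescence gave cytotoxicity after 18 hours at 37 degrees C. The cells were HepG2 CAGA-GFP in 1% FBS DMEM, stimulated with 500 pg/mL TGF-beta after compound addition. %Activity was normalised to no-cell wells (complete cell-killing) and DMSO (no toxicity), and curves were fitted and classified.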
# TDP1 cell CPT = qHTS for Inhibitors of human tyrosyl-DNA phosphodiesterase 1 (TDP1): qHTS in cells in presence of CPT; chicken DT40 Tdp1-/-;hTDP1 cells + 20 nM CPT, ATP luminescence, 48 h; Potency, µM (series often up to 46.2 µM), for inactives: at the top dose activity change, negative = growth inhibition, actives largely listed as inhibitors; hit rate 12% among 420,000; AID 686979, 2013; further: potency means the concentration at half of the fitted maximal effect; on the % scale 0 is the no-effect control and ±100 the full control effect; nearly all actives have a fitted effect of over 55% in size
#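 Chicken DT40 Tdp1-/- cells complemented with human TDP1, 400 cells/well, exposed to compounds plus 20 nM camptothecin for at least 48 h at 37 C; viability read as ATP content by CellTiter-Glo luminescence.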
# TGFb SMAD3 inh = qHTS for Inhibitors of TGF-b; HepG2 CAGA-GFP TGF-b/SMAD3 reporter, GFP fluorescence, 18 h; TGF-beta stimulated, 500 pg/mL final; hit rate 1.2% among 410,000; Potency, µM (titrated, usually from 46.1 µM), for inactives: at the top dose activity, negative = inhibition, actives largely listed as inhibitors; further: potency means the concentration at half of the fitted maximal effect; on the % scale 0 is the no-effect control and ±100 the full control effect; nearly all actives have a fitted effect of over 65% in size
#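 Inhibition was scored as loss of TGF-beta-induced (500 pg/mL final, 18 hours, 37 degrees C) GFP in HEPG2 cells carrying a CAGA-GFP reporter, in DMEM with 1% FBS. Well GFP was summed per cell; Activity was normalised to unstimulated and stimulated DMSO wells, then concentration-response fitting.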
# IL-1B inflam inh = qHTS for Inhibitors of Inflammasome Signaling: IL-1-beta AlphaLISA Primary Screen; THP-1 LPS/ATP IL-1B secretion, AlphaLISA, 16 h; active compounds read low; activity change, % at 57.5 µM; hit rate 4.7% among 360,000; AID 743279, 2014; in the data active means activity change below about -50%; inconclusive means mostly about -30% to -49%; further: on the % scale 0 is the no-effect control and ±100 the full control effect
#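 THP-1 cells pretreated 1 hr with compounds (up to 57.5 uM final), then stimulated with LPS (250 ng/mL final) plus ATP (1.25 mM final); secreted IL-1B measured by AlphaLISA after 16 hr, decreased signal indicating inhibition.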
# S-ASM inh = Inhibitors of Secretory Acid Sphingomyelinase (S-ASM): qHTS. placental ASM, HMU-PC fluorogenic substrate, 60 min. Sphingomyelin phosphodiesterase (Homo sapiens), P17405. AID 504937, 2011. hit rate 0.006% among 340,000. Potency, µM (top dose mostly 57.5 µM), without a hit: top-dose activity change, negative = inhibition, hits mostly inhibitors; further: potency means the concentration at half of the fitted maximal effect
# Target sequence (P17405 47-631 limits assumed): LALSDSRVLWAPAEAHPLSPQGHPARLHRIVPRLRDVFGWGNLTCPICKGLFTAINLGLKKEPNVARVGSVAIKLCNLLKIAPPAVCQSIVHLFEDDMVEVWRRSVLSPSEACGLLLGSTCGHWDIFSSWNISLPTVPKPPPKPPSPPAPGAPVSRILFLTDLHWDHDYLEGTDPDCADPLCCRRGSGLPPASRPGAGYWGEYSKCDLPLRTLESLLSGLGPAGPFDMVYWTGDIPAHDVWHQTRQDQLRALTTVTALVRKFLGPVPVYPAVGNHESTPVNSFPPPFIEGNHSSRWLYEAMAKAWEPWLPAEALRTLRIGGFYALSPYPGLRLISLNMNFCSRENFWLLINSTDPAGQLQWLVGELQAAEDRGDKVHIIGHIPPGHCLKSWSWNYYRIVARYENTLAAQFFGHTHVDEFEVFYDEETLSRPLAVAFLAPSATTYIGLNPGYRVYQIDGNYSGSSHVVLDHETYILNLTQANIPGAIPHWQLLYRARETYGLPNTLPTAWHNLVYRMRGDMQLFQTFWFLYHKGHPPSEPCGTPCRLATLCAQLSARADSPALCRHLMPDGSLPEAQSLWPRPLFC
#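 qHTS format. ASM enzyme prepared from human placenta hydrolyses the fluorogenic substrate HMU-PC0 (9 uM final) over 60 min at 37 °C after a 10 min compound preincubation.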
# TDP1 cell noCPT = qHTS for Inhibitors of human tyrosyl-DNA phosphodiesterase 1 (TDP1): qHTS in cells in absence of CPT | DT40 Tdp1-/- hTDP1 cells, no CPT, ATP luminescence, 48 h | Potency, µM (doses to about 46.2 µM), for inactives: at the top dose activity change, negative = growth inhibition, hits mostly inhibitors | hit rate 15% among 420,000 | AID 686978, 2013; further: potency means the concentration at half of the fitted maximal effect; on the % scale 0 is the no-effect control and ±100 the full control effect; nearly all actives have a fitted effect of over 55% in size
#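 Luminescent ATP content (CellTiter-Glo) served as the growth readout. Knockout chicken DT40 cells expressing human TDP1 were exposed to compounds without camptothecin for a minimum 48 hr at 37 °C.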
# The depositor's hits bear a star; u = inconclusive; x = no result given. Hits are enriched below; roughly 19% of the tested compounds scored in any of these assays. Unless noted, the call rests on the fitted dose curve; in most records, active means well fitted curve in the direction sought with a large enough effect; inconclusive means small, poorly fitted or top-dose-only effect, or another doubt; inactive means no such curve, though single readings can be large; an effect the other way counts as inactive or inconclusive.
SMILES,HepG2 viability,TDP1 cell CPT,TGFb SMAD3 inh,IL-1B inflam inh,S-ASM inh,TDP1 cell noCPT
CCCN(CCC)CCCNc1ccc(C(=O)Nc2cccc(OC)c2)cc1[N+](=O)[O-],-6%,u,5%,-81*,-16%,u
COC(=O)C(N)Cc1ccc(O)c(O)c1 (stereo unspecified),-15%,-16%,-6%,76,15%,-10%
CN(CCc1ccc(Cl)c(Cl)c1)CCN1CCCC1,x,8.2µM*,x,x,x,24µM*
O=C(CCC(=O)N(CC(=O)NC1CCCC1)Cc1ccccc1)Nc1nccs1,0%,2%,-11%,3,3%,1%
Oc1c(C(c2ccc(F)cc2)N2CCOCC2)sc2nc(-c3ccco3)nn12 (stereo unspecified),-5%,7%,-13%,x,x,-19%
CC(=O)OCC#CCSc1nnc(-c2cccc(Br)c2)o1,1%,-18%,-10%,x,x,-18%
Cc1ccc(OCc2cc(C(=O)N3CCN(C4CCCCC4)CC3)no2)cc1C,-16%,16µM*,-3%,8,4%,u
Cc1cc2ccccc2n1CCNC(=O)c1ccccc1,-33%,u,14%,-11,-8%,u
C(=N\Nc1nc2ccccc2[nH]1)/c1cccc2nccnc12,-17%,2.9µM*,-7%,x,-10%,4.1µM*
COc1ccccc1CCNC(=O)C1CCC(=O)N(Cc2ccccc2OC)C1 (stereo unspecified),-15%,-18%,-27%,-10,3%,-22%
CC1(C)Cc2c(C#N)c(NCCN3CCOCC3)nc(-c3ccco3)c2CO1,-18%,-13%,0%,-7,282%,u
Cc1noc(C)c1S(=O)(=O)N(CC(=O)NCCc1ccccc1)c1ccc(C(C)C)cc1,-6%,-26%,-15%,17,0%,u
O=C(C[n+]1ccccc1)N/N=C/c1c(F)cccc1Cl,1%,u,1%,0,-1%,u
Oc1ccc(C=NNc2nc3ccccc3s2)c(O)c1,-15%,3.7µM*,-21%,-1,14%,4.1µM*
Cc1nc(Nc2nc(-c3ccccc3)cc(=O)[nH]2)nc2ccccc12,-38%,21µM*,u,-65*,-15%,16µM*
CC(C)CCN1CCC(n2nccc2NC(=O)c2ccc3c(c2)OCO3)CC1,-1%,16%,12%,-67*,0%,-9%
CCOC(=O)N1CCN(C2=C(NS(=O)(=O)c3ccc(C)cc3)C(=O)c3ccccc3C2=O)CC1,-98%,8.2µM*,22µM*,11,-8%,u
Cc1cccc(C)c1Nc1nnc(SCC(=O)Nc2ncc(C(F)(F)F)cc2Cl)s1,-15%,2.1µM*,-12%,-2,1%,-38%
COc1ccc(C(=O)NNC(=O)c2cc3ccccc3cc2O)cc1,31%,u,-14%,140,18%,13µM*
Cc1cnc(=O)[nH]c1SCC(=O)Nc1cc(C(F)(F)F)ccc1Cl,-5%,-1%,-11%,x,x,-26%
CCOc1ccc(-n2c(=O)c3sccc3n(CC(=O)NCC3CCCO3)c2=O)cc1 (stereo unspecified),4%,5%,0%,-4,4%,5%
CCN(CC)C(=O)c1ccc(-c2nnc(Nc3ccc(C(=O)NC)cc3)c3ccccc23)cc1,6%,15µM*,1%,-25,41%,u
CC(C)CCNC(=O)C1CCN(c2nc3ccc(Cl)cc3[nH]2)CC1,-19%,u,0%,x,x,u
CCCNC(=O)c1ccc2c(c1)N=C(C)c1c(C)ccc(C)c1S2,-22%,x,u,x,x,x
Cc1cc(C)c(Cn2c(C3CC(=O)N(c4ccc(F)cc4)C3)nc3ccccc32)c(C)c1 (stereo unspecified),-22%,-12%,u,x,x,u
SMILES,HepG2 viability,TDP1 cell CPT,TGFb SMAD3 inh,IL-1B inflam inh,S-ASM inh,TDP1 cell noCPT
O=C(CSc1nc(-c2ccco2)nc2cc(=O)[nH]n12)Nc1ccc(F)cc1,-1%,-12%,-4%,x,x,-10%
O=C(COC(=O)c1c(F)cccc1F)Nc1ccccc1OC(F)F,7%,-2%,3%,-7,3%,-4%
O=C(CN(Cc1ccc(F)cc1)S(=O)(=O)c1ccccc1)N1CCCCC1,6%,u,0%,-11,3%,16µM*
CCCCCCC1CCC(C(=O)Nn2c(C)nc3ccccc3c2=O)CC1 (stereo unspecified),-30%,u,1%,24,-11%,18µM*
O=S(=O)(c1ccccc1)N1CCNCC1,12%,25%,0%,6,2%,2%
COC(=O)c1ccc(Oc2c(F)c(F)nc(N3CCOCC3)c2F)cc1,13%,u,5%,21,-1%,u
Cc1cccc(OCC(=O)N(Cc2ccc(C(C)(C)C)cc2)Cc2ccco2)c1,-45%,21µM*,-22%,x,x,10µM*
COC(=O)c1ccc(CNC(=O)c2ccc(OC)c(S(=O)(=O)NC3CC3)c2)cc1,-6%,-4%,-10%,7,x,-13%
COC(=O)c1c(C)oc(C)c1S(=O)(=O)NCc1cccs1,0%,2%,-20%,11,-1%,-1%
COc1ccc(CN(CCN(C)C)c2ncccn2)cc1,x,-18%,x,x,x,-17%
O=C(CCCN1CCC(O)(c2ccc(Br)cc2)CC1)c1ccc(F)cc1,-39%,u,-35%,u,3%,u
COc1cc(Br)c(CCNC(=O)c2ccco2)cc1OC,15%,-7%,6%,-1,-1%,5%
CCCCCCCCN1C(=O)[C@H](CC(=O)NCCc2ccccc2OC)C[C@@]2(C(=O)OCC)CCCC=C12,x,u,x,u,x,29µM*
C=C1C=C(C)n2ncc(C(=O)NCCCCCC)c2N1,-2%,-2%,-1%,x,x,u
CC(C)C[C@H](NC(=O)c1nc[nH]c1C(=O)NCc1ccccc1)C(=O)OC(C)(C)C,-80%,u,11µM*,4,-3%,u
Cc1cccc(CC(=O)Nc2ccc3nc(N4CCC(C)CC4)cc(C)c3c2)c1,1%,21µM*,-2%,x,x,15µM*
COc1cccc(Oc2nc(N)ncc2[N+](=O)[O-])c1,-6%,-19%,-3%,-73*,5%,-18%

# Compound activity deposited in PubChem BioAssay by National Center for Advancing Translational Sciences (NCATS).
